Reference: PubChem BioAssay
Activity calls are given as the source filed them.

Tests used:
[1] = system: PRMT1 (protein arginine N-methyltransferase 1); experiment: PRMT1 binders on small-molecule microarrays, primary screen, biochemical, small-molecule microarray, 635 nm fluorescence (AID 1088); conditions: small-molecule microarray binding, higher = more signal;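 also: binding of Prmt1 protein to compounds spotted on small-molecule microarray slides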
[2] = yeast growth modulation, basal conditions, primary screen, YJM789 clinical isolate, OD600, 24 h (AID 1089);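 also: growth of clinical yeast isolate S. cerevisiae YJM 789 seeded 1000 cells per well; test concentration not given here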; conditions: S. cerevisiae YJM789 growth, higher = more signal, called active from +8 up or from −8 down
[3] = fission yeast growth modulation, primary screen, strain 972, OD600, 24 h, no modulator (AID 1090);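 also: basal condition with compound alone and no growth modifier present; test concentration not given here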; conditions: S. pombe 972 growth, higher = more signal, called active from +8 up or from −8 down
[4] = S. cerevisiae growth modulation with rapamycin, primary screen, strain BY4716, OD600, 96 h (AID 1091); conditions: higher = more signal, called active from +8 up or from −8 down; also: test concentration not given here
[5] = target: Torsin-1A-interacting protein 2 (Homo sapiens) (UniProt Q8NFQ8); experiment: LULL1 binders on small-molecule microarray, primary screen, cell lysate, human LULL1 lysate, 635/667 nm fluorescence (AID 1092); conditions: hLULL1 lysate binding, 635 nm fluorescence, higher = more signal;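 also: probe is lysate of COS7 cells overexpressing human LULL1; score merges per-feature 667 nm fluorescence with signal-to-noise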
[6] = E. coli growth modulation, two-sided OD650, primary screen, E. coli filamentation project, strain DRC41, 24 h (AID 1093); conditions: OD650, 24 h, higher = more signal, called active from +8 up or from −8 down;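 also: MC1000 strain lacking acrAB efflux and sulA so SOS filamentation is blocked; test concentration not given here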
[7] = small-molecule microarray binders of probe aLefty2, primary screen, biochemical, biotinylated probe, 635/667 nm fluorescence (AID 1094); conditions: higher = more signal;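 also: score merges spot fluorescence near 667 nm with spot signal-to-noise ratio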
[8] = system: Noggin (protein binding on small-molecule microarray); experiment: Noggin binders on small-molecule microarray, primary screen, biochemical, 635/667 nm fluorescence (AID 1095); conditions: 635 nm fluorescence, higher = more signal;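 also: score merges 667 nm feature fluorescence with signal to noise over triplicate slides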
[9] = target: Neurogenic locus notch homolog protein 3 (Homo sapiens) (UniProt Q9UM47); experiment: NOTCH3 binders on small-molecule microarray, primary screen, biochemical, 635/667 nm fluorescence (AID 1096); conditions: NOTCH3 binding, 635 nm fluorescence, higher = more signal
[10] = small-molecule microarray binders of probe aEGFR, primary screen, biochemical, biotinylated probe, 635/667 nm fluorescence (AID 1097); conditions: higher = more signal;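 also: probe is a biotinylated anti-EGFR antibody binding compounds printed on slides; score combines fluorescence near 667 nm and signal to noise of each spot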

Torsin-1A-interacting protein 2 (Homo sapiens), sequence (Q8NFQ8 whole entry, looked up): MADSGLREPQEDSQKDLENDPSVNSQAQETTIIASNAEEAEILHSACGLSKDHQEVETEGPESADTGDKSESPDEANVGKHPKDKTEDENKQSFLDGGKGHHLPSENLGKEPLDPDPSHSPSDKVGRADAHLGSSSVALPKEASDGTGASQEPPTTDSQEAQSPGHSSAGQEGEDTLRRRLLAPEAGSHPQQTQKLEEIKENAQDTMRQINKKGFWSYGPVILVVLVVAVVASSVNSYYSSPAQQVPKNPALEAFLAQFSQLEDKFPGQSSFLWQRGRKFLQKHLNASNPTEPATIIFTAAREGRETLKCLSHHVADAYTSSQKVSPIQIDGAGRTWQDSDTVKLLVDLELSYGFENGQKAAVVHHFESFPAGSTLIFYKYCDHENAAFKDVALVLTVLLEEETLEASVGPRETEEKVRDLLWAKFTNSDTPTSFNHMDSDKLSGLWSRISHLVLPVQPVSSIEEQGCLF
Neurogenic locus notch homolog protein 3 (Homo sapiens), sequence (Q9UM47 whole entry, looked up): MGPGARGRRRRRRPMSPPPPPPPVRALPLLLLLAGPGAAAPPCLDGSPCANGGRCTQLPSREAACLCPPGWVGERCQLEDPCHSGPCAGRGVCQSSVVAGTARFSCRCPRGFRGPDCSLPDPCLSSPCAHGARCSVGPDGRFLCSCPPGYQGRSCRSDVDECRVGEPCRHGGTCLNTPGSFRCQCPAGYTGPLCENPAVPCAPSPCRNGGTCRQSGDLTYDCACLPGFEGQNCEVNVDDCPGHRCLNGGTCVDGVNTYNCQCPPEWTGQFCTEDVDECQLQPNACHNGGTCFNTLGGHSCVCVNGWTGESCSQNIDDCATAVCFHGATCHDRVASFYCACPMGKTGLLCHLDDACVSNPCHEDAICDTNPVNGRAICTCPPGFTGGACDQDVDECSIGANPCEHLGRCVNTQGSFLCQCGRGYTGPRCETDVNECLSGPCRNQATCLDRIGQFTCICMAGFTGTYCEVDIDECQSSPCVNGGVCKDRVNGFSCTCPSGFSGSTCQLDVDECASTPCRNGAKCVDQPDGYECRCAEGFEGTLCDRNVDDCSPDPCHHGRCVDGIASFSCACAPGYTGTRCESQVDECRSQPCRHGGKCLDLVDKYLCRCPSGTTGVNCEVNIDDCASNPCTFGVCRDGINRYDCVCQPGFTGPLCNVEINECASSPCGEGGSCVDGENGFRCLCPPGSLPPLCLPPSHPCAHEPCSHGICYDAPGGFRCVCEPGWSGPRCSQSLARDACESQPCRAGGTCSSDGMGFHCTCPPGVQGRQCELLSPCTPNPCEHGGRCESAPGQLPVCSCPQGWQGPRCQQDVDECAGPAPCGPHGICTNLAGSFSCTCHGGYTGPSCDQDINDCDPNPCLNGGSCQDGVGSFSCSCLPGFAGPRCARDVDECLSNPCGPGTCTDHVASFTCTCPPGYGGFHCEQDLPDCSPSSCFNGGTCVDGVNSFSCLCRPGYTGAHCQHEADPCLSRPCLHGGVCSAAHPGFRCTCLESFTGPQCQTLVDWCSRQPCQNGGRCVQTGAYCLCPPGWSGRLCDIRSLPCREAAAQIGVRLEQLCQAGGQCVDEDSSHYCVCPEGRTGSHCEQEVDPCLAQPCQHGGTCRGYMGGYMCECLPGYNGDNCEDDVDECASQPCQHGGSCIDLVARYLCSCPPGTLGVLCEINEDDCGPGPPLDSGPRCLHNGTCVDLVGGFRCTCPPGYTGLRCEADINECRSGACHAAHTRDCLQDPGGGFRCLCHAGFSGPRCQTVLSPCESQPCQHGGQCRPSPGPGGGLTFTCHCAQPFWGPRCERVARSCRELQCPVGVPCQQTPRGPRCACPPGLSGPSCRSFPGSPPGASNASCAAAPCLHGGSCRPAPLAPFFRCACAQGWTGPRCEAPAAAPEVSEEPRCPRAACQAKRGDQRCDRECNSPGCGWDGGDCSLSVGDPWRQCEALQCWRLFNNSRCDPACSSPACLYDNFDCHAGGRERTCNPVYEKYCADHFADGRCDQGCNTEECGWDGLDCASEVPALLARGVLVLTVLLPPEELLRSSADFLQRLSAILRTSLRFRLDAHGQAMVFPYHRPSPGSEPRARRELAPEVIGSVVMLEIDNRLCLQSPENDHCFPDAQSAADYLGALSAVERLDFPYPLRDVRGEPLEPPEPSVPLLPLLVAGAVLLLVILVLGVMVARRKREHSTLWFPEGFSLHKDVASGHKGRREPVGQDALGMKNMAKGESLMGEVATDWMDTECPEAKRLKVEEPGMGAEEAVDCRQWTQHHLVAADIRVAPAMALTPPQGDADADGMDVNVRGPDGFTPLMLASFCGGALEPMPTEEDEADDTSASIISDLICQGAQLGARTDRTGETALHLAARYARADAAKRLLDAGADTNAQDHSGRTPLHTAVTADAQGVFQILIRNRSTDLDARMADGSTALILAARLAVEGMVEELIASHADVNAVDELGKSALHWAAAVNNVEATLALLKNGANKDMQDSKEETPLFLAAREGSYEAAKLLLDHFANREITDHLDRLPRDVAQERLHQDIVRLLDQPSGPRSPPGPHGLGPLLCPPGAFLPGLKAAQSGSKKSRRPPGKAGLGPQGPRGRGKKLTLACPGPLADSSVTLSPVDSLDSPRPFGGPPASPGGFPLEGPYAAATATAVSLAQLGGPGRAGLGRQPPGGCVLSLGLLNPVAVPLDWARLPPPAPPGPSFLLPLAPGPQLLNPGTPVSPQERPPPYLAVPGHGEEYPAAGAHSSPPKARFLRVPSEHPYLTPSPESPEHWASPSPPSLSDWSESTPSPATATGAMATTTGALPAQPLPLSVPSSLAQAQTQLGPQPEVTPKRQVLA

SMILES | composite z-score [1] | z-score [2] | z-score [3] | z-score [4] | composite z-score [5] | z-score [6] | composite z-score [7] | composite z-score [8] | composite z-score [9] | composite z-score [10]
O=C1O[C@H](c2ccccc2)[C@H](c2ccccc2)N2[C@H]1[C@@H](C(=O)NC[C@H](O)c1ccccc1)[C@]1(C(=O)Nc3ccc(C#CCCO)cc31)[C@H]2c1ccc(O)cc1 | -0.0718 | -0.383 (inactive) | -0.0869 (inactive) | 0.105 (inactive) | -0.217 | 0.092 (inactive) | 0.0249 | -0.984 | -0.415 | -0.194
C=CCNC(=O)[C@@H]1[C@H]2C(=O)O[C@H](c3ccccc3)[C@H](c3ccccc3)N2[C@H](c2ccc(OCCO)cc2)[C@@]12C(=O)Nc1ccccc12 | 1.55 | -1.2 (inactive) | 0.406 (inactive) | 2.21 (inactive) | 2.46 | 0.462 (inactive) | -0.175 | 1.28 | 1.09 | -0.197
Cc1ccccc1C(O)C1C=CC2C(=O)N(C)C(=O)C2N1N1CCCCC1 (stereo not given) | 1.11 | 0.299 (inactive) | 0.619 (inactive) | -0.417 (inactive) | 3.18 | -1.24 (inactive) | 0.331 | 0.21 | 1.13 | -0.0044
O=C1C[C@@](C(=O)NC2CC2)(c2ccc([N+](=O)[O-])cc2)[C@@H](c2ccc(CO)cc2)N1CC12CC3CC(CC(C3)C1)C2 | 1.27 | -0.632 (inactive) | -1.06 (inactive) | 0.122 (inactive) | 1.61 | 0.587 (inactive) | 0.0469 | 0.883 | 1.14 | -0.0485
CC(C)N1C(=O)[C@@]2(c3ccc([N+](=O)[O-])cc3)CC(=O)N(CC34CC5CC(CC(C5)C3)C4)[C@@H]2c2ccc(CO)cc21 | 0.788 | 0.759 (inactive) | 0.652 (inactive) | -0.975 (inactive) | -0.0313 | -0.0342 (inactive) | -0.253 | -0.337 | 0.272 | -0.162
Cc1ccc(F)cc1S(=O)(=O)N[C@@H]1CCN(Cc2ccc(-c3ccccc3)cc2)C1 | 0.126 | -26.5 (active) | -21.3 (active) | -4.06 (inactive) | 0.12 | -19.9 (active) | 0.144 | 0.713 | 0.481 | -0.0565
COC(=O)c1ccc(OC)c(/C=C\CC(OC(C)=O)c2ccccc2)c1 (stereo not given) | 0.31 | -1.71 (inactive) | -1.34 (inactive) | -0.0987 (inactive) | 0.879 | 0.759 (inactive) | -0.208 | 0.0928 | 0.275 | -0.115
COCCOC(=O)N1C(=O)[C@@]2(c3cc(C#CCC(C(=O)OC)C(=O)OC)ccc31)[C@H](c1ccccc1OCCO)N1[C@H](c3ccccc3)[C@H](c3ccccc3)OC(=O)[C@H]1[C@@H]2C(N)=O | 1.17 | 1.47 (inactive) | 0.951 (inactive) | 4.79 (inactive) | 2.74 | 1.12 (inactive) | 0.0074 | 0.726 | 1.1 | -0.0346
CC(=O)NCCCC[C@@H]1NC(=O)[C@@H]2C[C@H](C(=O)NCCCCCCNC(=O)CS)[C@H](c3ccc(O)cc3)N2C1=O | 1.5 | 0.372 (inactive) | -0.804 (inactive) | 0.778 (inactive) | 1.46 | -0.581 (inactive) | -0.103 | 0.171 | 0.0726 | -0.142
O=C(O)[C@@]1(Cc2ccccc2)N=C(c2ccc(OCCCO)cc2)O[C@H]1c1ccccc1 | 1.48 | 0.552 (inactive) | -0.93 (inactive) | 0.115 (inactive) | 2.42 | 0.625 (inactive) | -0.126 | 0.454 | 0.793 | -0.184
[N-]=[N+]=NCc1ccccc1C[C@]1(C(=O)O)N=C(c2ccc(OCCCO)cc2)O[C@H]1c1ccccc1 | 1.01 | -0.143 (inactive) | -0.305 (inactive) | -1.36 (inactive) | 1.86 | 0.279 (inactive) | -0.0221 | -0.985 | 0.204 | -0.232
COC(=O)c1ccc(C(O)C2C=CC3C(=O)N(C)C(=O)C3N2NC(=O)OC(C)(C)C)o1 (stereo not given) | 1.36 | -0.0904 (inactive) | 0.771 (inactive) | 0.122 (inactive) | 3.01 | -1.09 (inactive) | 0.177 | 0.356 | 0.526 | 0.0419
CC(C)OC(=O)CC(=O)CC(O)c1ccc(C#N)cc1 (stereo not given) | 0.269 | -2.05 (inactive) | 0.331 (inactive) | -0.602 (inactive) | 1.85 | 0.0935 (inactive) | 0.403 | -0.263 | 0.14 | 0.0541
O=C1O[C@@H](c2ccccc2)[C@@H](c2ccccc2)N2[C@@H](c3ccc(O)cc3)[C@]3(C(=O)Nc4ccc(C#CC5(O)CCCCCC5)cc43)[C@@H](C(=O)N3CCCCCCC3)[C@H]12 | 1.54 | 1.16 (inactive) | 0.321 (inactive) | 2.09 (inactive) | 4.45 | 0.26 (inactive) | 1.42 | 2.41 | 1.07 | 1.24
CC(C)NC(=O)[C@@]1(Cc2ccccc2I)c2ccccc2C(=O)N(Cc2ccccc2)[C@H]1c1ccc(CO)cc1 | 1.53 | -0.805 (inactive) | -1.5 (inactive) | -0.291 (inactive) | 2.91 | -0.408 (inactive) | -0.0354 | 1.04 | 1.09 | -0.0605
COC(=O)[C@@]1(Cc2ccc(F)cc2)[C@H]2c3cc(C(=O)N4CCCC4)n(Cc4cccc5ccccc45)c3C[C@H]2CN1C(=O)c1ccccc1 | 0.187 | 0.0247 (inactive) | 0.702 (inactive) | 0.307 (inactive) | 3.85 | -1.48 (inactive) | 0.698 | -0.275 | 0.941 | 0.245
C=C[C@H](COC(C)=O)N(Cc1ccc(OC(C)=O)c(OC)c1)S(=O)(=O)c1ccc(Br)cc1 | 0.484 | -2.5 (inactive) | -1.08 (inactive) | 0.105 (inactive) | 1.81 | 1.24 (inactive) | 0.15 | 0.337 | 0.176 | 0.312
O=C/C=C/c1ccc(Cl)cc1 | -1.24 | -10.4 (active) | -20.1 (active) | -2.49 (inactive) | -1.2 | -0.767 (inactive) | -0.134 | -0.968 | -1.09 | -0.113
COC(=O)C(CC#Cc1ccc2c(c1)[C@]1(C(=O)N2)[C@H](c2ccc(OCCO)cc2)N2[C@H](c3ccccc3)[C@H](c3ccccc3)OC(=O)[C@H]2[C@@H]1C(=O)NC[C@H](O)c1ccccc1)C(=O)OC | 1.54 | 2.37 (inactive) | 0.31 (inactive) | 7.43 (inactive) | 2.41 | 1.89 (inactive) | -0.141 | 0.617 | 0.908 | -0.0856
C#CCN(C(/C=C/c1ccccc1)CO)C(C(=O)O)c1ccccc1 (stereo not given) | -1.05 | 0.339 (inactive) | -1.13 (inactive) | 0.148 (inactive) | -0.595 | 2.19 (inactive) | -0.0849 | 0.274 | -0.715 | -0.101
CCCN1C(=O)[C@@]2(CCC(=O)OC(C)(C)C)N=C(c3ccc(OCCCO)cc3)O[C@H]2c2ccccc21 | 1.56 | -1.25 (inactive) | -1.19 (inactive) | 1.51 (inactive) | 2.64 | 1.2 (inactive) | 0.0272 | 1.82 | 0.518 | -0.0371
COc1ccc(C(=O)Nc2cccc(CN3C(=O)[C@@]4(O[C@@H](CCn5cc(CCO)nn5)[C@H]([Si](C)(C)c5ccc(OC)cc5)[C@H]4C)c4ccccc43)c2)cc1 | 1.55 | 1.65 (inactive) | -14 (active) | 0.984 (inactive) | 2.06 | -1.02 (inactive) | 0.0361 | 1.2 | 1.11 | 0.0511
CC1=C2[C@@H](CCc3ccccc3)OB(O)C[C@@H]2n2c(=O)n(-c3ccccc3)c(=O)n2C1 | 1.02 | -0.237 (inactive) | -1.51 (inactive) | -0.535 (inactive) | 0.902 | -0.296 (inactive) | -0.179 | 0.416 | 0.666 | -0.111
COCCCNC(=O)[C@@]1(c2ccc([N+](=O)[O-])cc2)CC(=O)N(CC23CC4CC(CC(C4)C2)C3)[C@@H]1c1ccc(CO)cc1 | 1.54 | 0.38 (inactive) | -0.634 (inactive) | -0.101 (inactive) | 2.28 | 1.45 (inactive) | 0.0054 | 1.54 | 1.08 | 0.0117
CCCC[C@H]1OB(O)C[C@H]2C1=C(C)C[C@H]1C(=O)N(Cc3ccccc3)C(=O)[C@H]12 | 0.705 | -0.482 (inactive) | -1.33 (inactive) | -1.04 (inactive) | 0.342 | 1.75 (inactive) | -0.102 | 0.919 | 0.666 | 0.0215
CC(=O)NCCCC[C@@H]1NC(=O)[C@H]2C[C@@H](C(=O)NCCCCCC[N+](C)(C)C)[C@@H](c3cccc(OCCO)c3)N2C1=O | 1.53 | -0.752 (inactive) | 0.0936 (inactive) | -0.425 (inactive) | 2.98 | 1.23 (inactive) | -0.16 | 1.19 | 0.97 | -0.0967
CCOC(=O)C[C@H]1[C@H](OC(=O)c2ccccc2-c2ccccc2)[C@@H](NC(=O)Cc2ccc(OC)cc2)c2cc(OCCCO)ccc2N1C(=O)c1ccccc1 | -0.617 | 0.82 (inactive) | 0.266 (inactive) | 1.36 (inactive) | 1.33 | -1.08 (inactive) | -0.218 | -0.337 | -0.231 | -0.115
[N-]=[N+]=NCc1ccccc1C[C@]1(C(=O)NCC(O)CO)N=C(c2ccc(OCCCO)cc2)O[C@H]1c1ccccc1N=[N+]=[N-] (stereo not given in full) | -0.384 | 0.727 (inactive) | 0.325 (inactive) | 2.77 (inactive) | 2.61 | 1.02 (inactive) | 0.679 | -0.761 | -0.25 | 0.428
O=C1O[C@@H](c2ccccc2)[C@@H](c2ccccc2)N2[C@@H](c3ccc(OCCO)cc3)[C@]3(C(=O)Nc4ccc(C#CC5=CCCCC5)cc43)[C@@H](C(=O)O)[C@H]12 | 1.5 | 1.73 (inactive) | 1.22 (inactive) | -0.188 (inactive) | 1.96 | 0.112 (inactive) | 0.0919 | 0.107 | 0.793 | 0.0061
